Screening data from PubChem BioAssay.
G9a inh: qHTS Assay for Inhibitors of Histone Lysine Methyltransferase G9a; G9a H3K9 monomethylation, AlphaScreen, 2 h; Potency, µM (top dose mostly 102 µM), for the others: at the top dose activity, negative = inhibition, usual class: inhibitors; 8.8% of 350,000 active; AID 504332, 2011; also: % is scaled to controls: 0 for no effect and ±100 for the full control effect; nearly all actives have a fitted effect of over 75% in size
Target sequence (Q96KQ7 913-1193 limits assumed): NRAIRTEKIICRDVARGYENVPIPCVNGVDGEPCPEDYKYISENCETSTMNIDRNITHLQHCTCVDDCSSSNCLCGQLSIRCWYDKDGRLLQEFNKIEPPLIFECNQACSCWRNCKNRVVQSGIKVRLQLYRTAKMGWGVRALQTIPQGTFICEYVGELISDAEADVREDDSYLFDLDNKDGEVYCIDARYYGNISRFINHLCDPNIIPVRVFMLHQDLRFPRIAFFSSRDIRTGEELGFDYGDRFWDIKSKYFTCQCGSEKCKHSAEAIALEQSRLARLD
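AlphaScreen detection with an anti-monomethyl H3K9 antibody quantified product after a 2 h room-temperature reaction containing 500 nM biotinylated H3K9 peptide, 20 µM SAM and 20 nM enzyme, which had been preincubated 15 min with compound.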
HP1b chromo inh: HTS for Inhibitors of HP1-beta Chromodomain Interactions with Methylated Histone Tails; Chromobox protein homolog 1 (Homo sapiens), P83916; AlphaScreen HP1-beta / biotin-H3K9me3 peptide binding; Potency, µM (highest dose often 114 µM), for inactives: at the top dose activity change, negative = inhibition, most hits filed as inhibitors; 0.56% of 390,000 active; AID 540317, 2011; also: nearly all actives have a fitted effect of over 70% in size
Target sequence (P83916 whole entry, looked up): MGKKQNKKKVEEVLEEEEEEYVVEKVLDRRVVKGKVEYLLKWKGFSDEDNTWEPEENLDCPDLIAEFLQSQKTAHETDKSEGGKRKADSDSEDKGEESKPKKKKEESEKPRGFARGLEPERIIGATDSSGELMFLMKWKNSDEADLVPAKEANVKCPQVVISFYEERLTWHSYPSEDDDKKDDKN
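Compound inhibition of the preformed complex between 50 nM HP1-beta and 50 nM biotinylated H3K9me3 peptide was read by AlphaScreen. Buffer was PBS pH 7.4 with 0.01% Tween-20. Incubations ran 30 min at room temperature, with 10 ug/mL donor/acceptor beads.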
JMJD2A Tudor: qHTS Assay for Inhibitors of JMJD2A-Tudor Domain; Potency, µM (titrated, usually from 114 µM), inactives show top-dose activity change, negative = inhibition, actives largely listed as inhibitors; Lysine-specific demethylase 4A (Homo sapiens), O75164; AlphaScreen JMJD2A-Tudor / H3K4me3 peptide binding; 4.4% of 390,000 active; also: % is scaled to controls: 0 for no effect and ±100 for the full control effect; nearly all actives have a fitted effect of over 50% in size
L3MBTL1 inh: qHTS Assay for the Inhibitors of L3MBTL1. AlphaScreen L3MBTL1–H3K9me1 peptide binding. Potency, µM (highest dose often 57.1 µM), inactives show at the highest dose activity, negative = inhibition, usual class: inhibitors. 0.66% of 230,000 active. AID 485360, 2010; also: % is scaled to controls: 0 for no effect and ±100 for the full control effect; nearly all actives have a fitted effect of over 60% in size
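AlphaScreen assay: L3MBTL1 (50 nM final) was preincubated 30 min at room temperature with biotinylated H3(1-15)K9me1 peptide (75 nM final), then 30 min with library compounds; streptavidin donor and nickel chelate acceptor beads (10 ug/mL final) added, 30 min dark.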
BAZ2B inh: qHTS Assay for Inhibitors of BAZ2B | AlphaScreen BAZ2B-H3K14Ac peptide displacement | Potency, µM (highest dose often 114 µM), inactives show at the highest dose activity change, negative = inhibition, most hits filed as inhibitors | 4.4% of 360,000 active; also: % is scaled to controls: 0 for no effect and ±100 for the full control effect; nearly all actives have a fitted effect of over 60% in size
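AlphaScreen luminescence quantifies BAZ2B engagement of H3K14Ac peptide; the protein and biotinylated peptide are both at 50 nM final, buffer PBS pH 7.4 with 0.01% Tween-20, all steps at room temperature.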
Sfp inh: qHTS Assay for Inhibitors of Bacillus subtilis Sfp phosphopantetheinyl transferase (PPTase); 4'-phosphopantetheinyl transferase ffp (Bacillus subtilis), Q9F4F7; Biochemical Sfp PPTase activity, qHTS; Potency, µM, without a hit: largest response in the series, negative = inhibition, actives largely listed as inhibitors; 3.5% of 310,000 active; AID 1490, 2009;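 also: the enzyme is Sfp with the accession as filed and its product quenches rhodamine fluorescence; 0% = enzyme reaction without inhibitor and -100% = no enzyme wells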
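Fluorescence-quenching assay with 15 nM Sfp, 5 uM rhodamine-CoA and 12.5 uM BHQ-2-labelled ybbR peptide in pH 7.6 Hepes/MgCl2 buffer. Enzyme was pre-incubated with compound for 15 min at room temperature. Rate was taken from the 30-min fluorescence change (525/598 nm).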
The depositor's hits bear a star; ? = inconclusive; nt = no result shown; ! = not confirmed by another sample; [ ] = dose if it differs, or a comment. This is a sample that favours compounds with a hit; in the whole collection about 12% have one here. Calls follow the shape of the dose curve; as a rule, active = well fitted curve in the direction sought with a large enough effect; inconclusive = small, poorly fitted or top-dose-only effect, or another doubt; inactive = no such curve, though single readings can be large; an effect the other way counts as inactive or inconclusive. Potency is read from the fitted curve at half-maximal effect.

SMILES	G9a inh	HP1b chromo inh	JMJD2A Tudor	L3MBTL1 inh	BAZ2B inh	Sfp inh
COc1ccc(C2=NN(c3ccccc3)C(=O)/C2=C\c2ccc(O)c(OC)c2)cc1	16µM*	16µM*	16µM*	nt	25µM*	5%
COc1ccc(C(=O)/C=C/c2ccc(N(C)C)cc2)c(OC)c1	-1%	43%	-5%	43%	-10%	-18%
C#CCOCCOCCOCCNc1nc(N2CCN(C(=O)[C@H](CCCN=C(N)N)n3cc(C(N)[C@@H](C)CC)nn3)CC2)nc(N2CCN(C(=O)[C@H](CC(N)=O)n3cc([C@@H](N)C(C)C)nn3)CC2)n1 (stereo partly specified)	nt	16%	79µM*	-2%	nt	nt
O=C(Nc1ccc(O)cc1C(=O)O)c1ccc2c(c1)C(=O)N(Cc1ccco1)C2=O	?	-9%	?	-7%[11.4 µM]	50µM*	0%
CC12CCCCC1N(O)C(=O)C(=O)N2O (stereo unspecified)	?	4%	79µM*	10%	?	-8%
CC(C)(C)C(=O)NC(=S)NNC(=O)c1sc2ccccc2c1Cl	?	?	?	1%	-34%	4%
C[n+]1ccc(/C=C/c2ccc3ccccc3c2)cc1	7.1µM*	nt	nt	nt	nt	-14%
O=C(O)c1c2ccccc2cc2ccccc12	nt	nt	nt	nt	nt	12%
NC1=NC2(CCCC2)N=C(Nc2ccccc2)N1	8%	-6%	35µM*	1%	1%	3%
CC(C)CC(=O)NC(=S)Nc1cccc(NC(=O)c2ccccc2Cl)c1	7.9µM*	23%	?	nt	-3%	-9%
N#Cc1c(Nc2ccc(Cl)cc2)s[nH]c1=O	nt	-5%	79µM*	nt	-5%	50µM*
COc1ccc(C(CNC(=O)c2ccco2)N2CCCC2)cc1 (stereo unspecified)	11%[12.7 µM]	19%	-4%	0%	13%	nt
COc1ccc(NC(=O)C2CCCCC2)cc1S(=O)(=O)N1CCOCC1	nt	10%	0%	4%	nt	nt
CCN(CC)S(=O)(=O)c1cccc(C(=O)OCC(=O)Nc2ccccc2OC(F)F)c1	0%[12.7 µM]	19%	5%	nt	-3%	11%
CCN(CC)c1ccc(C(=O)N/N=C(\C)c2cccnc2)cc1	4%	30%	-14%	0%	-6%	-1%
O=C1c2cccc3c([N+](=O)[O-])ccc(c23)C(=O)N1c1ccccn1	71µM*	-30%	1%[11.4 µM]	-26%	?	9%
Cc1ccsc1/C=N/N1CCOCC1	-2%	2%	-21%	-6%	-18%	-17%
C=C1CCC[C@]2(C)C[C@H]3OC(=O)C(CNCCN(CC)CC)[C@H]3CC12 (stereo partly specified)	27%[0.501 µM]	?	1.8µM*	nt	25µM*	56µM*
CCOC(=O)c1c(NC(=O)CSc2nnc(-c3ccc(C)cc3)o2)sc(C(C)=O)c1C	-1%[59 µM]	23%	-4%	nt	11%	4%
Cc1ccccc1NC(=S)NCc1ccc2[nH]c3c(c2c1)CCCC3	40µM*	?	40µM*	?	40µM*	5%
O=C(Nc1ccccc1)N1CCCC2(CCN(C(=O)c3csnn3)CC2)C1	10%[12.7 µM]	nt	nt	nt	nt	3%
Cc1ccc(C)c(/C=N/n2cc(-c3ccccc3)[nH]c2=S)c1	4µM*	0%	?	-15%	-38%	4%
CN(C)C(=O)NC1CCCCCCC1	nt	nt	nt	nt	nt	-8%
CC(C)CCSc1nc2c(c(=O)[nH]c(=O)n2C)n1CCCc1ccccc1	40µM*	34%	-1%	-95%	7%	-11%
Cc1ccc[n+](-c2nc3ccccc3nc2C(=C=[N-])C#N)c1	50µM*!	6%	-6%	0%	?	-17%
SMILES	G9a inh	HP1b chromo inh	JMJD2A Tudor	L3MBTL1 inh	BAZ2B inh	Sfp inh
COc1ccc(/C=C2\CCC(C3CCCC3)C2=O)cc1 (stereo unspecified)	16%	4%	-4%	nt	13%	10%
O=C(COc1ccc([N+](=O)[O-])cc1)Nc1cc(S(=O)(=O)N2CCCCC2)ccc1N1CCCCC1	1.8µM*	-16%	20µM*	2%	-38%	nt
O=c1c(-c2ccco2)[n+]([O-])c2ccccc2n1OCc1ccccc1[N+](=O)[O-]	35µM*	28%	3%	3%	-33%	50µM*
CNC(=S)N/N=C1\CC(c2ccccc2)Oc2ccccc21 (stereo unspecified)	16%	-13%	-8%[57.1 µM]	16%[11.4 µM]	-15%	30%
COc1ccc(-c2noc(CC(=O)N(C)c3cc(Cl)c(OC)cc3OC)n2)cc1	-30%[59 µM]	38%	-19%	nt	-15%	nt
C=CCn1c(C)cc(C(=O)CSc2nc(N)cc(N)n2)c1C	32µM*	7%	-31%	6%	?	-6%
CCN(CC)C(=O)Cn1c(=O)n(-c2ccc(Cl)c(Cl)c2)c(=O)c2c(C)c(C(=O)N(CC)CC)sc21	-2%[59 µM]	-5%	-13%	nt	-2%	nt
Cn1cc(CN2CCc3c([nH]c4ccccc34)C2C(C)(C)C)cn1 (stereo unspecified)	nt	7%	-27%	-1%	-4%	-1%
Cc1ccc2c(=O)c3cccc(CC(=O)O)c3oc2c1C	nt	nt	nt	nt	nt	-8%
COc1cccc(C2/C(=C(\O)c3c(C)nc4c(C)cccn34)C(=O)C(=O)N2CCCN(C)C)c1 (stereo unspecified)	50µM*	nt	nt	1%	-6%	-11%
CN(C)c1ncc2nc(-c3ccccc3)c(=O)n(C)c2n1	8%[0.501 µM]	nt	nt	nt	nt	-5%
S=C1NCCc2ccccc2C1c1ccccc1 (stereo unspecified)	?	?	-32%	-12%	45µM*	-20%
CC(=O)c1sc(NC(=O)c2ccc(Br)o2)nc1C	2%	35%	7%	nt	?	5%
CCOC(=O)c1c(C)oc2c1c(/C=N/c1ccccn1)c(O)c1ccccc12	nt	99%	19%	nt	nt	nt
Nn1c(Cc2ccccc2)n[nH]c1=S	nt	22%	10µM*	-10%	-20%	9%
CS(=O)(=O)N1N=C(c2cccs2)CC1c1ccco1 (stereo unspecified)	6%[12.7 µM]	16%	-29%	-8%	?	10µM*
CCOC(=O)N1CCN(C(=O)CCCn2c(=S)[nH]c3ccsc3c2=O)CC1	32µM*	19%	22µM*	nt	?	56µM*
